# Assay outcomes: PubChem, National Center for Advancing Translational Sciences (NCATS)
# An excerpt weighted towards active compounds, which were near 5.5% of everything screened.
# Sfp inh: qHTS Assay for Inhibitors of Bacillus subtilis Sfp phosphopantetheinyl transferase (PPTase). 4'-phosphopantetheinyl transferase ffp (Bacillus subtilis), Q9F4F7. Biochemical Sfp PPTase activity, qHTS. Potency, µM, for inactives: largest response in the series, negative = inhibition, usual class: inhibitors. 310,000 compounds, 3.5% hits;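 note: the enzyme is Sfp with the accession as filed and its product quenches rhodamine fluorescence; potency is the fitted concentration of half-maximal effect; 0% = enzyme reaction without inhibitor and -100% = no enzyme wells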
#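 Buffer: 50 mM Hepes-Na pH 7.6, 10 mM MgCl2, 0.01% Nonidet P-40, 0.01% BSA. Enzyme 15 nM, pre-exposed to compound 15 min; substrates then added and fluorescence change tracked over 30 min.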
# Giardia kill: Small Molecules that selectively kill Giardia lamblia: qHTS; Giardia lamblia trophozoite viability; activity change, % at 7.66 µM, hits read low; 340,000 compounds, 0.15% hits; AID 540267, 2011; in the data active = activity change below about -80%; inconclusive = between about -30% and that limit;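 note: parasites exposed to compound for two days anaerobically before the ATP read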
#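 Media and compound were dispensed first, then trophozoites at 100 cells/well; plates sat 48 hrs at 37 deg C without oxygen before ATP luminescence reagent was added and read after 15-30 min at room temperature.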
# Coupling enz: qHTS Assay for Inhibitors of Fructose-1,6-bisphosphate Aldolase from Giardia Lamblia: Coupling assay counterscreen; coupling enzyme system counterscreen, AmpLite Red fluorescence; activity change, negative = inhibition, % at 58.2 µM, hits read low; 290,000 compounds, 0.67% hits; AID 2472, 2010; in the data active = activity change below about -30%
#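 Fluorescence at 525 nm excitation and 598 nm emission measured inhibition of the coupled detection system without aldolase. Compounds (at 57.5 uM final) were preincubated 10 min at room temperature with coupling enzyme reagent before a 20 min substrate/AmpLite Red step.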
# ELG1 repair inh: qHTS screen for small molecules that inhibit ELG1-dependent DNA repair in human embryonic kidney (HEK293T) cells expressing luciferase-tagged ELG1. HEK293T ELG1-luciferase reporter, luminescence, 16 h; DNA damage induced by 5-fluorouridine. Potency, µM (series often up to 46.1 µM), for inactives: top-dose activity change, negative = inhibition, actives largely listed as inhibitors. 330,000 compounds, 2.3% hits. AID 504467, 2011; note: potency is the fitted concentration of half-maximal effect; nearly all actives have a fitted effect of over 55% in size
#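 In this reporter screen, reduction of luminescence relative to DMSO vehicle indicated activity. Compounds and 5-fluorouridine were added together to 2,000 cells per well, incubated for 16 hr at 37 °C, then developed with ONE-Glo.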
# ELG1 FLuc counter: qHTS screen for small molecules that inhibit ELG1-dependent DNA repair: Hit Confirmation in Cell-Based Luciferin Assay; shares compounds with ELG1 repair inh; cell-free firefly luciferase luminescence counter-screen, ViewLux; Potency, µM (series often up to 46.1 µM), for the others: top-dose activity change, negative = inhibition, most hits filed as inhibitors; 350 compounds, 3% hits; AID 624247, 2012; note: potency is the fitted concentration of half-maximal effect
# ELG1-Luc inh: HTS assay for small molecules that inhibit ELG1-dependent DNA repair in human embryonic kidney (HEK293T) cells expressing luciferase-tagged ELG1: Hit Confirmation. shares compounds with ELG1 repair inh. HEK293T ELG1-luciferase levels, luminescence; cells co-treated with 5-fluorouridine. Potency, µM (top dose mostly 46.1 µM), without a hit: top-dose activity change, negative = inhibition, actives largely listed as inhibitors. 670 compounds, 68% hits; note: potency is the fitted concentration of half-maximal effect; nearly all actives have a fitted effect of over 55% in size
# ELG1 MMS Luc: confirmation of human ELG1 repair inhibitors, MMS stimulated. shares compounds with ELG1 repair inh. HEK293T luciferase-tagged ELG1 level, MMS stimulated. Potency, µM (titrated, usually from 46.1 µM), for the others: at the highest dose activity change, negative = inhibition, most hits filed as inhibitors. 670 compounds, 53% hits. AID 624249; note: potency is the fitted concentration of half-maximal effect; nearly all actives have a fitted effect of over 60% in size
# ELG1 5FU viab: qHTS screen for small molecules that inhibit ELG1-dependent DNA repair: Hit Confirmation with 5FU Viability | shares compounds with ELG1 repair inh | cell viability with 5-FU, ELG1-dependent repair | Potency, µM (doses to about 46.1 µM), inactives show at the highest dose activity change, negative = viability loss, actives largely listed as cytotoxic | 670 tested, under 10 active;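 note: ELG1-luc HEK293T cells cotreated with 5-fluorouridine at 10 µM final; potency is the fitted concentration of half-maximal effect; viability measured 16 h after compound addition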
# ELG1 MMS cell: qHTS screen for small molecules that inhibit ELG1-dependent DNA repair: Hit Confirmation with MMS Viability. 670 compounds, 33% hits. Potency, µM (highest dose often 46.1 µM), inactives show at the highest dose activity change, negative = viability loss, actives largely listed as cytotoxic. shares compounds with ELG1 repair inh. Cell viability with MMS, ELG1-dependent DNA repair;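 note: ELG1-luc HEK293T cells co-treated with 10 µM MMS; potency is the fitted concentration of half-maximal effect; viability read 16 h after compound addition; nearly all actives have a fitted effect of over 60% in size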
# Cell viab unstim: qHTS screen for small molecules that inhibit ELG1-dependent DNA repair: Hit Confirmation with Unstimulated Viability Assay; shares compounds with ELG1 repair inh; 900 compounds, 8% hits; cell viability counter-screen, unstimulated, luminescence; Potency, µM (doses to about 45.9 µM), for the others: at the top dose activity change, negative = loss of viability, hits mostly cytotoxic; AID 624252, 2012;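 note: potency is the fitted concentration of half-maximal effect; compound exposure lasted 16 hours before reading; nearly all actives have a fitted effect of over 55% in size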
# FLuc biochem: qHTS screen for small molecules that inhibit ELG1-dependent DNA repair: Hit Confirmation in Biochemical Luciferin Assay. shares compounds with ELG1 repair inh. purified firefly luciferase, luminescence counter-screen. Potency, µM (top dose mostly 57.5 µM), inactives show at the top dose activity, negative = inhibition, most hits filed as inhibitors. 350 compounds, 10% hits. AID 624253, 2012; note: potency is the fitted concentration of half-maximal effect
# Active calls of the source: *; ? = inconclusive; . = not tested or not shown. Unless noted, calls come from the whole dose curve; as a rule, active = well fitted curve in the direction sought with a large enough effect; inconclusive = small, poorly fitted or top-dose-only effect, or another doubt; inactive = no such curve, though single readings can be large; an effect the other way counts as inactive or inconclusive. Unless noted, % is set by controls: 0 for no effect and ±100 for the full control effect.
SMILES,Sfp inh,Giardia kill,Coupling enz,ELG1 repair inh,ELG1-Luc inh,ELG1 MMS Luc,ELG1 5FU viab,ELG1 MMS cell,Cell viab unstim,others
CCC(C)N(CC(=O)Nc1cccc(C)c1C)C(=O)CCl (configuration not stated),-2.4%,5.0,-0.8,4.61µM*,14.1µM*,1.58µM*,?,7.05µM*,28.1µM*,
COc1ccc(-c2cc(C(F)(F)F)n3ncc(C(=O)NCc4ccco4)c3n2)cc1,56.2µM*,38.5,0.4,1.3µM*,1.77µM*,?,?,-7.5%,-12.2%,ELG1 FLuc counter=0.3%;FLuc biochem=-12.4%
COc1ccc(C(=O)NCc2nnc(SCC(=O)c3ccccc3)n2C)cc1OC,.,-8.6,.,6.3%,.,.,.,.,.,
N#Cc1c(-c2ccc(Cl)cc2)cc(-c2ccccc2)nc1SCC(=O)O,-14.1%,-27.7,10.5,-15.2%,.,.,.,.,.,
Cc1nn(-c2ccccc2)c2nc(C(F)F)cc(C(F)F)c12,.,-29.8,.,?,.,.,.,.,.,
COc1ccc(CC(=O)Nc2cc(S(=O)(=O)N3CCCCC3)ccc2C)cc1OC,9.1%,4.7,-0.5,2.06µM*,?,1.41µM*,3.0%,2.5µM*,?,
COc1cccc(/C=C/C(=O)OCC(=O)c2ccccc2)c1OC,.,53.3,.,?,.,.,.,.,-3.0%,
CCC(C)NC(=O)c1oc2ccc(S(=O)(=O)N3CCC4(CC3)OCCO4)cc2c1C (configuration not stated),-0.6%,-2.9,1.7,-24.9%,15.8µM*,?,4.0%,-3.8%,-19.9%,ELG1 FLuc counter=-8.6%;FLuc biochem=-2.4%
c1ccc(CC2CCN(c3ncnc4sccc34)CC2)cc1,?,20.3,0.9,1.64µM*,23.1%,1.58µM*,-10.2%,1.99µM*,?,ELG1 FLuc counter=30.9%;FLuc biochem=?
CCOc1ccccc1/C=C/C(=O)NCC(=O)N1CCC(N(C)C2CCCCC2C)CC1 (configuration not stated),-1.1%,-2.9,.,19.1%,.,.,.,.,.,
NC1=NC(=Nc2ccc(S(=O)(=O)N3CCOCC3)cc2)c2ccccc21,-22.4%,-5.6,2.0,?,.,.,.,.,.,
CCc1nn(CC(=O)N(C)C2CCCCC2)c(=O)c2cc3cc(C)ccc3n12,14.1%,-5.2,.,19.3%,.,.,.,.,.,
CNc1ccc(/C=C2\C=Cc3ccccc32)cc1,.,.,.,.,.,.,.,.,-4.7%,ELG1 FLuc counter=57.7%;FLuc biochem=0.731µM*
